Assay results reported in PubChem BioAssay (EPA / NIEHS).
Results filed as inconclusive are left out. Active and inactive are the calls of the source. The calls were made as follows, unless noted: active = hit-call score of the fitted dose curve at least 0.9, where 1 is the maximum; inactive = score below 0.9.

Columns and labels:
[1] = ATG_PXRE_CIS: Attagene CIS-FACTORIAL HepG2 Assay for human Pregnane X Receptor Element (PXRE) (AID 2282957); conditions: HepG2 Attagene CIS-FACTORIAL PXRE reporter, mRNA; actives raise or lower the signal
Method in brief: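 Transiently transfected HepG2 cells were dosed and incubated for 24 h. RNA was then isolated, DNase-treated, reverse-transcribed and reporter sequences amplified. Labeled, HpaI-digested fragments were quantified by capillary electrophoresis against DMSO.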

[2] = ATG_RORE_CIS: Attagene CIS-FACTORIAL HepG2 Assay for human RAR-related Orphan Receptor Element (RORE) (AID 2282959); conditions: HepG2 Attagene cis-factorial RORE reporter, mRNA; actives raise or lower the signal
Method in brief: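 Endogenous factor activity at a cis response element is read as reporter transcript levels in HepG2 cells, 24 h post-dose. Transcripts are quantified by RT-PCR with capillary electrophoresis, and data fitted in both directions against DMSO.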

[3] = ATG_Sox_CIS: Attagene CIS-FACTORIAL HepG2 Assay for human SRY-box transcription factor (SOX) (AID 2282960); conditions: HepG2 Attagene cis-factorial SOX reporter, mRNA; actives raise or lower the signal
Method in brief: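 Measures mRNA induction of a SOX1-associated reporter in HepG2 after 24 h dosing. Fluorescently labelled RT-PCR fragments are separated by capillary electrophoresis, and gain or loss relative to DMSO control is fitted.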

[4] = biological target: Transcription factor Sp1 (Homo sapiens) (UniProt P08047); experiment: ATG_Sp1_CIS: Attagene CIS-FACTORIAL HepG2 Assay for human Specificity Protein 1 (Sp1) (AID 2282961); conditions: HepG2 Sp1 cis-reporter transcription, actives raise or lower the signal
Method in brief: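 Cells: HepG2, transiently transfected with cis-regulated multiplexed reporters. Exposure: 24 h. Detection: reporter transcripts amplified, fluorescently labeled, restriction-digested and sized by capillary electrophoresis. Analysis: bidirectional fit relative to DMSO.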

[5] = ATG_SREBP_CIS: Attagene CIS-FACTORIAL HepG2 Assay for human Sterol Regulatory Element Binding (SREBP) (AID 2282962); conditions: HepG2 Attagene cis-factorial SREBP reporter, mRNA; actives raise or lower the signal
Method in brief: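 HepG2 cells transiently transfected with multiplexed cis-promoter reporter units sensing endogenous transcription factors; reporter mRNA measured 24 h after dosing by RT-PCR, 6-FAM labeling, HpaI digestion and capillary electrophoresis. Bidirectional fit versus DMSO.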

[6] = biological target: Signal transducer and activator of transcription 3 (Homo sapiens) (UniProt P40763); experiment: ATG_STAT3_CIS: Attagene CIS-FACTORIAL HepG2 Assay for human Signal Transducer and Activator of Transcription 3 (STAT3) (AID 2282963); conditions: HepG2, Attagene cis-factorial STAT3 reporter transcription; actives raise or lower the signal
Method in brief: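 Endogenous STAT3-responsive cis-element activity was read in transiently transfected HepG2 cells after 24 h treatment. Reporter transcripts were quantified via RT-PCR and capillary electrophoresis, with DMSO as negative control and bidirectional curve fitting.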

[7] = ATG_TA_CIS: Attagene CIS-FACTORIAL HepG2 Assay for human TA Basal Promoter (AID 2282964); conditions: HepG2 Attagene CIS-factorial TA basal promoter reporter; actives raise or lower the signal
Method in brief: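 Cis-factorial format in HepG2: reporters report endogenous factors, not chimeric Gal4 fusions. After 24 h treatment, reporter transcripts were measured by RT-PCR-capillary electrophoresis fluorescence, analysed bidirectionally versus DMSO.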

[8] = ATG_TCF_b_cat_CIS: Attagene CIS-FACTORIAL HepG2 Assay for human T-Cell-Factor with beta-catenin (TCF/b-cat) (AID 2282965); conditions: HepG2 TCF/beta-catenin cis-reporter transcription, actives raise or lower the signal
Method in brief: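 Endogenous transcription factor activity is captured through cis-promoter reporter constructs transiently introduced into human HepG2 liver cells. Induced reporter mRNA is measured after 24 h and fitted bidirectionally relative to DMSO.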

[9] = ATG_TAL_CIS: Attagene CIS-FACTORIAL HepG2 Assay for human TAL Basal Promoter (AID 2282966); conditions: HepG2 Attagene cis-factorial TAL promoter reporter; actives raise or lower the signal;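 also: background control endpoint measuring basal TAL promoter reporter mRNA not a specific factor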
Method in brief: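 Readout: reporter mRNA, fluorescence by CE. System: HepG2, transient multi-reporter transfection, endogenous TF activity. Exposure: 24 h. Analysis: bidirectional, DMSO-normalized; background control.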

[10] = ATG_TGFb_CIS: Attagene CIS-FACTORIAL HepG2 Assay for human Transforming Growth Factor (TGF) (AID 2282967); conditions: HepG2 Attagene CIS TGFb reporter, mRNA transcription; actives raise or lower the signal
Method in brief: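 Multiplexed cis-reporter HepG2 system, 24 h treatment; mRNA induction read by fluorescence after RT-PCR and CE; DMSO negative control, bidirectional curve fitting.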

[11] = biological target: X-box-binding protein 1 (Homo sapiens) (UniProt P17861); experiment: ATG_Xbp1_CIS: Attagene CIS-FACTORIAL HepG2 Assay for human X-box Binding Protein 1 (XBP1) (AID 2282972); conditions: HepG2 XBP1 cis-element reporter, Attagene multiplex; actives raise or lower the signal
Method in brief: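 HepG2 cells transiently transfected with multiple cis-element reporter units report endogenous TF activity; 24 h exposure, then reporter mRNA measured by RT-PCR, 6-FAM labelling, HpaI digestion and capillary electrophoresis. Bidirectional fitting versus DMSO.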

[12] = ATG_GAL4_TRANS: Attagene TRANS-FACTORIAL HepG2 Assay for GAL4 (Internal Marker) (AID 2282976; active = hit-call score of the fitted dose curve at least 0.9, where 1 is the maximum); conditions: HepG2 Attagene TRANS GAL4 internal marker reporter
Method in brief: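 Fluorescence from capillary electrophoresis of labelled RT-PCR products quantifies reporter mRNA induction after 24 h dosing of HepG2 cells carrying transfected GAL4-UAS reporter transcription units. Vehicle DMSO serves as baseline.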

[13] = biological target: Glucocorticoid receptor (Homo sapiens) (UniProt P04150); experiment: ATG_GR_TRANS: Attagene TRANS-FACTORIAL HepG2 Assay for human Glucocorticoid Receptor (GR) (AID 2282978; active = hit-call score of the fitted dose curve at least 0.9, where 1 is the maximum;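 also: activators score as hits since higher reporter transcript over DMSO is fitted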); conditions: HepG2 Attagene TRANS GR reporter, mRNA transcription
Method in brief: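 Reporter transcript levels, detected by fluorescence after RT-PCR and capillary electrophoresis, served as the endpoint. HepG2 cells bearing transfected GAL4-UAS reporters responsive to NR-GAL4 chimeras were incubated with compound 24 h; DMSO defined baseline.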

[14] = ATG_PPRE_CIS: Attagene CIS-FACTORIAL HepG2 Assay for human Peroxisome Proliferator-activated Response Element (PPRE) (AID 2282958); conditions: HepG2 PPRE cis-element reporter, Attagene transcription factor profiling; actives raise or lower the signal
Method in brief: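 In this cell-based multiplex, a PPRE cis element drives a reporter sequence in transiently transfected HepG2 cells. Following 24 h treatment, labeled cDNA amplicons are sized and quantified by capillary electrophoresis, with DMSO defining baseline.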

[15] = ATG_VDRE_CIS: Attagene CIS-FACTORIAL HepG2 Assay for human Vitamin D Receptor Element (VDRE) (AID 2282968); conditions: HepG2 VDRE cis-reporter transcription, actives raise or lower the signal
Method in brief: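 Reporter mRNA induction, quantified by capillary electrophoresis of fluorescently labelled RT-PCR products, was read 24 h after dosing HepG2 cells carrying transiently transfected cis-regulated reporter units; gain or loss relative to DMSO.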

[16] = biological target: Estrogen receptor (Homo sapiens) (UniProt P03372); experiment: ATG_ERa_TRANS: Attagene TRANS-FACTORIAL HepG2 Assay for human Estrogen Receptor alpha (ERa) (AID 2282970; active = hit-call score of the fitted dose curve at least 0.9, where 1 is the maximum); conditions: HepG2 Attagene TRANS ERa GAL4 reporter, mRNA
Method in brief: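 Transactivation via ERa-Gal4 chimera in HepG2; 24 hour incubation; reporter mRNA detected by fluorescence RT-PCR and capillary electrophoresis.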

[17] = ATG_M_19_TRANS: Attagene TRANS-FACTORIAL HepG2 Assay for M19 Transcription Factor (Internal Marker) (AID 2282974; active = hit-call score of the fitted dose curve at least 0.9, where 1 is the maximum); conditions: HepG2 Attagene TRANS-FACTORIAL M19 internal marker reporter
Method in brief: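 Reporter mRNA induction was measured in transfected HepG2 cells 24 h after dosing. Endpoint fitted upward relative to DMSO and serves as a background control within the multiplexed TRANS panel.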

[18] = biological target: Nuclear receptor subfamily 1 group I member 3 (Homo sapiens) (UniProt Q14994); experiment: ATG_CAR_TRANS: Attagene TRANS-FACTORIAL HepG2 Assay for human Constitutive Androstane Receptor (CAR) (AID 2282969; active = hit-call score of the fitted dose curve at least 0.9, where 1 is the maximum;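 also: activators raise reporter mRNA above DMSO so AC50 marks induction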); conditions: HepG2 Attagene TRANS-FACTORIAL CAR reporter
Method in brief: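 Readout is reporter mRNA induction, quantified by fluorescent primer extension and capillary electrophoresis after RT-PCR. Cells were HepG2 transiently carrying chimeric NR-Gal4 constructs with GAL4-UAS reporters, treated for 24 h; activity scored upward from DMSO.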

[19] = biological target: Estrogen-related receptor gamma (Homo sapiens) (UniProt P62508); experiment: ATG_ERRg_TRANS: Attagene TRANS-FACTORIAL HepG2 Assay for human Estrogen-Related Receptor gamma (ERRg) (AID 2282977; active = hit-call score of the fitted dose curve at least 0.9, where 1 is the maximum;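 also: hits increase reporter signal over DMSO so potencies reflect activators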); conditions: HepG2 Attagene TRANS reporter, ERRg transactivation
Method in brief: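 Transfect HepG2 with multiple GAL4-UAS reporter transcription units; dose chemicals 24 h; isolate RNA, reverse-transcribe with oligo(dT), PCR-amplify, label with 6-FAM, digest with HpaI; size fragments by capillary electrophoresis. DMSO serves as negative control.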

[20] = biological target: Steroid hormone receptor ERR1 (Homo sapiens) (UniProt P11474); experiment: ATG_ERRa_TRANS: Attagene TRANS-FACTORIAL HepG2 Assay for human Estrogen-Related Receptor alpha (ERRa) (AID 2282971; active = hit-call score of the fitted dose curve at least 0.9, where 1 is the maximum); conditions: HepG2 Attagene TRANS reporter, ERRa transactivation
Method in brief: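 HepG2 cells were transiently transfected with multiple GAL4-UAS reporter units, then dosed with compound for 24 h. Total RNA was reverse-transcribed, reporter cDNA PCR-amplified and fluorescently labelled, and fragments resolved by capillary electrophoresis; induction was compared with DMSO.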

Measured: AC50

Transcription factor Sp1 (Homo sapiens), sequence (P08047 whole entry, looked up): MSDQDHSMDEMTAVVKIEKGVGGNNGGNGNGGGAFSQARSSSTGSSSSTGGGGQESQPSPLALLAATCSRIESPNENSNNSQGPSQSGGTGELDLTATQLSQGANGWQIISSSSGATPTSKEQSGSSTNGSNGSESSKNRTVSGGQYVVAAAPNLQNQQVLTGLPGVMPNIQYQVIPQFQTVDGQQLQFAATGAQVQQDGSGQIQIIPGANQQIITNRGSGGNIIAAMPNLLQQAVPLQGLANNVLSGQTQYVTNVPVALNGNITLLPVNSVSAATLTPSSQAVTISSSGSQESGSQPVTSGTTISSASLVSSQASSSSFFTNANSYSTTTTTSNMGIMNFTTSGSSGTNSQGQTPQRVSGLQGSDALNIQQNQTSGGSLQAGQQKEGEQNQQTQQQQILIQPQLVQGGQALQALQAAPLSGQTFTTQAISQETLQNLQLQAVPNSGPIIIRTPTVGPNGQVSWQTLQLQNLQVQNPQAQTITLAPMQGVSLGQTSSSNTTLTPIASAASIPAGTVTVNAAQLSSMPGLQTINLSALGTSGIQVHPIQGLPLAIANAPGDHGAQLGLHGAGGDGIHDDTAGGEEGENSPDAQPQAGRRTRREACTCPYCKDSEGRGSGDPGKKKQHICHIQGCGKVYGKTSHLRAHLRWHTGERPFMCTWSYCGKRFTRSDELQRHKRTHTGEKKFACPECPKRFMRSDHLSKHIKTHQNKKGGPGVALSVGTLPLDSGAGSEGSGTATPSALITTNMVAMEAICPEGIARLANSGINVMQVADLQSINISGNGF
X-box-binding protein 1 (Homo sapiens), sequence (P17861 whole entry, looked up): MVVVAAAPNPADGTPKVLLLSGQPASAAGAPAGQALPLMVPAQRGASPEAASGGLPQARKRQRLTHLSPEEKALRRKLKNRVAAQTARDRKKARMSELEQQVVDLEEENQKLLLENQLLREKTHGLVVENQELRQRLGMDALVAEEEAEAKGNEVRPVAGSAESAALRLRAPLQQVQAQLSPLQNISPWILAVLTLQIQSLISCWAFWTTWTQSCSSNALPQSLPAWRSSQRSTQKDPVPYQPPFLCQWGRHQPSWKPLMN
Signal transducer and activator of transcription 3 (Homo sapiens), sequence (P40763 whole entry, looked up): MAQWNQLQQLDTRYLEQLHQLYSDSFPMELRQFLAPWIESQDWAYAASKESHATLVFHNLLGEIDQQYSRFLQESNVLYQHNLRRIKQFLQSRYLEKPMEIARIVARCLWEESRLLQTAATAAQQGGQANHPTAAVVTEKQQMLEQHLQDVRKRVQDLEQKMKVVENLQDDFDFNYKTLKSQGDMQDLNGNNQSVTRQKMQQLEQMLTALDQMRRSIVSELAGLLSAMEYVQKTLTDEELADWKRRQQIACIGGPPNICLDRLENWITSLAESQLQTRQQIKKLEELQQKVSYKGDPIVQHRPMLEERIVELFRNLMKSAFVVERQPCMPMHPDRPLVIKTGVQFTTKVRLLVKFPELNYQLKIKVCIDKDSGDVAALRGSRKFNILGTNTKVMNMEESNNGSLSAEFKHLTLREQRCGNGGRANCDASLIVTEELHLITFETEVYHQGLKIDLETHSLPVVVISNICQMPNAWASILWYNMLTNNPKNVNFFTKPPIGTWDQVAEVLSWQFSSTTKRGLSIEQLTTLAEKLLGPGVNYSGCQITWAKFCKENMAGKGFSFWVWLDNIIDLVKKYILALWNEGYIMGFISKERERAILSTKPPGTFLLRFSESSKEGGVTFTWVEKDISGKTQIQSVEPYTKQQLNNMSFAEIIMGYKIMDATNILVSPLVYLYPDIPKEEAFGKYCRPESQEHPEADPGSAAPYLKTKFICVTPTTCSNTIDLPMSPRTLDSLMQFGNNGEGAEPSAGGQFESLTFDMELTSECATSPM
Glucocorticoid receptor (Homo sapiens), sequence (P04150 whole entry, looked up, the tested form may be a part): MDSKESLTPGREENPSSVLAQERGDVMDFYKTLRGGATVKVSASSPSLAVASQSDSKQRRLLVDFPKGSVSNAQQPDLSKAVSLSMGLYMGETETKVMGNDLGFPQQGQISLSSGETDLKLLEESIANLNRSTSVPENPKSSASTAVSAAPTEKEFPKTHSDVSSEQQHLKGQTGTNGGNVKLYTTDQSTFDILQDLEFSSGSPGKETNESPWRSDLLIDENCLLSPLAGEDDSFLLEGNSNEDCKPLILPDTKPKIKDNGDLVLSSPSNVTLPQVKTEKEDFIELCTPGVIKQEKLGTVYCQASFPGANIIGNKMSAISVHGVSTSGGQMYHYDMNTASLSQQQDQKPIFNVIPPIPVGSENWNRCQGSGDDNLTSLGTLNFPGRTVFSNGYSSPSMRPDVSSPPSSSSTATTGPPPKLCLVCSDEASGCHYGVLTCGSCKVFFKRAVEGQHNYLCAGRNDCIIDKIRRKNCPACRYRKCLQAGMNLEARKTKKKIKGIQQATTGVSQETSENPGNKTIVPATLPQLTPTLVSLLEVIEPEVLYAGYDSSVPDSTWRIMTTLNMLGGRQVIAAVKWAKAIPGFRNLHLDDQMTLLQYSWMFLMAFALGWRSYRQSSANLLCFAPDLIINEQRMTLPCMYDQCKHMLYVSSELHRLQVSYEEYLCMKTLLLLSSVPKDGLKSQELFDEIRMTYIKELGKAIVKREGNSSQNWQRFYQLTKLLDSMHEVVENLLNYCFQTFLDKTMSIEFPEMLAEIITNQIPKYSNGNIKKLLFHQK
Estrogen-related receptor gamma (Homo sapiens), sequence (P62508 whole entry, looked up, the tested form may be a part): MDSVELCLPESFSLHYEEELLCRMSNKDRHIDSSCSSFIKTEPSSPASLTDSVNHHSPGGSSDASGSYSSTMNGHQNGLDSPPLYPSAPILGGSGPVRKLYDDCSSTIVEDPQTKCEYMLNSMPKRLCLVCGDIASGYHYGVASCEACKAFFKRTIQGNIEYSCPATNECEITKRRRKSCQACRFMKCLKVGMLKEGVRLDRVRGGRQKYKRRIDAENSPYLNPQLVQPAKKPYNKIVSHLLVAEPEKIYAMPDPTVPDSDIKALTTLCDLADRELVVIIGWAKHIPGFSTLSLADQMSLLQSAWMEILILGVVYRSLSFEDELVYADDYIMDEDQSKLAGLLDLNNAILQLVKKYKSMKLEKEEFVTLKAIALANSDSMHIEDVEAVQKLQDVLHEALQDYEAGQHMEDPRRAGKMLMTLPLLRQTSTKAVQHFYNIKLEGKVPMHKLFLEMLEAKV
Steroid hormone receptor ERR1 (Homo sapiens), sequence (P11474 whole entry, looked up, the tested form may be a part): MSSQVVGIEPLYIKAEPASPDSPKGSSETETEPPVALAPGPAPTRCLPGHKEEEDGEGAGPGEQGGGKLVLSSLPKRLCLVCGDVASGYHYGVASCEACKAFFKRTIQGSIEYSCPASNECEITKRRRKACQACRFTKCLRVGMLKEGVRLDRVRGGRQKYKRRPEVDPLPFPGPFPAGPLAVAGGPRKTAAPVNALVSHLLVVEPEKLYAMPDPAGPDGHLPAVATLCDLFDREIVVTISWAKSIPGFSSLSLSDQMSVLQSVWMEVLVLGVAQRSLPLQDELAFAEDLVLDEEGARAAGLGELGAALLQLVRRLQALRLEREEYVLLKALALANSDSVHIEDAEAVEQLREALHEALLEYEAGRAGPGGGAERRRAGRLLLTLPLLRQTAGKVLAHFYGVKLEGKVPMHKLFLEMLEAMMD
Nuclear receptor subfamily 1 group I member 3 (Homo sapiens), sequence (Q14994 whole entry, looked up, the tested form may be a part): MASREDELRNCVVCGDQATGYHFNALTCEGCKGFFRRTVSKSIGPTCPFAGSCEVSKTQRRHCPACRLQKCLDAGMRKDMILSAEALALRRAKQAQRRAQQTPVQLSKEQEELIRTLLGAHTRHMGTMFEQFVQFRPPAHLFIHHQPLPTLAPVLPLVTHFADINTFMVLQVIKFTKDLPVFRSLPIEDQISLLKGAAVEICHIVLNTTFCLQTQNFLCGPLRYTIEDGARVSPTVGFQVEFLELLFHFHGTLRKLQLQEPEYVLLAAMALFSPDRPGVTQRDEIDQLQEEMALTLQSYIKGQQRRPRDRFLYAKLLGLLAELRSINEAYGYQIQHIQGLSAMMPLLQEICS
Estrogen receptor (Homo sapiens), sequence (P03372 whole entry, looked up, the tested form may be a part): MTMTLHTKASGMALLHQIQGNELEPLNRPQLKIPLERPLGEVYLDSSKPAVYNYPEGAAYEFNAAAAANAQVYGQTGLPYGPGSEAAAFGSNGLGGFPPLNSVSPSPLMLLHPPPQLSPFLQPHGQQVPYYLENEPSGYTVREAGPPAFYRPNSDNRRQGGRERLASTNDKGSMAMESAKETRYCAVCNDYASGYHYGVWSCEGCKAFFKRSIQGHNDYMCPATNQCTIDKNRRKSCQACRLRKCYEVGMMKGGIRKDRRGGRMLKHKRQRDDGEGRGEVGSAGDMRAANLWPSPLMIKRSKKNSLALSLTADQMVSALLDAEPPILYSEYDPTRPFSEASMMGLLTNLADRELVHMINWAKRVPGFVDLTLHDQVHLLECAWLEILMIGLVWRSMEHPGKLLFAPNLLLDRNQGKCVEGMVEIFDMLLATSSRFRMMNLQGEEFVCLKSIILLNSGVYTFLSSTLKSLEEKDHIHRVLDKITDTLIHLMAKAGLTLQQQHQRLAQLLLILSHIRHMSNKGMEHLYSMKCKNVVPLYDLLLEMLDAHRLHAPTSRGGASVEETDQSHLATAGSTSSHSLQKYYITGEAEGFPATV

[As]#[In]
active: [1] 49.9 µM
not listed: [14] | [15] | [16] | [17] | [18] | [19] | [20]
inactive: all other assays above

O=C(Oc1ccc(Br)cc1)N1CCN2CCC1CC2
active: [1] 26 µM
not listed: [2] | [8] | [18] | [19] | [20]
inactive: all other assays above

Cc1cccc(N)c1N
active: [2] 106 µM | [8] 190 µM | [15] 106 µM | [11] 150 µM
not listed: [12] | [14] | [16] | [17] | [20]
inactive: all other assays above

Cc1ccc(N)c(N)c1
active: [2] 31.2 µM
not listed: [12] | [13] | [14] | [16] | [17] | [18] | [19] | [20]
inactive: all other assays above

CCCCCCCCOC(=O)c1ccc(C(=O)OCCCCCCCC)c(C(=O)OCCCCCCCC)c1
not listed: [2] | [8] | [12] | [15] | [16] | [18] | [19] | [20]
inactive: all other assays above

CN(C)c1ccccc1
not listed: [2] | [8] | [14] | [16] | [17] | [18]
inactive: all other assays above

O=Cc1ccco1
not listed: [8] | [12] | [13] | [14] | [16] | [18] | [19] | [20]
inactive: all other assays above

c1ccc(NNc2ccccc2)cc1
not listed: [12] | [14] | [16] | [18] | [19] | [20]
inactive: all other assays above
